Source: PubChem BioAssay
CYP2C9 inh: blockers of cytochrome P450 2C9 activity – biochemical, luminescence, ADME assay, primary screen | CYP2C9 Supersomes, luciferin-H conversion | inhibition, % at 5 µM | 20% of 96,000 active;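 active means blocking of liver enzyme CYP2C9 beyond about 50% at 5 µM, limit read from the data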
CYP2C9 activ: human CYP2C9 activators, primary screen, biochemical, luminescence. Cytochrome P450 2C9 (Homo sapiens), P11712. recombinant CYP2C9, luciferin-H conversion; active compounds read high; factor 1 = untreated enzyme, 0 = blocked. activation factor at 5 µM. 1.4% of 96,000 active. AID 1024, 2008;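 active means activation factor of 2 or more for CYP2C9 at a 5 µM dose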;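 further: 0 = sulfaphenazole-blocked wells and 1 = vehicle-only wells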
PTK2B oligo ant: antagonists of Pyk2 self-association, primary screen, Q293 cells, FERM NanoBiT luminescence, HTS; Protein-tyrosine kinase 2-beta (Homo sapiens), Q14289; active compounds read low; z-score (the deposit names both 25 µM and 10 µM); 0.83% of 99,000 active; AID 1347419, 2020;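 active means Z-score of -3 or lower, scaled per plate to the spread of control and sample wells; inactive means z-score above -3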;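 further: negative z-score means lost luminescence so less FERM oligomerization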
Cav3 T inh: Cav3.2 calcium influx blockers – cell-based, Fluo-4 calcium fluorescence, FDSS, MLSMR library, primary screen. Voltage-dependent T-type calcium channel subunit alpha-1H (Homo sapiens), O95180. Cav3.2-expressing cells; active compounds read low. B-score at 10 µM. 4% of 100,000 active. AID 449739, 2010;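 active means single-dose well whose peak fluorescence ratio is a statistical outlier from its plate by either plate-standardised score or position-corrected B-score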
Target sequence (O95180 whole entry, looked up): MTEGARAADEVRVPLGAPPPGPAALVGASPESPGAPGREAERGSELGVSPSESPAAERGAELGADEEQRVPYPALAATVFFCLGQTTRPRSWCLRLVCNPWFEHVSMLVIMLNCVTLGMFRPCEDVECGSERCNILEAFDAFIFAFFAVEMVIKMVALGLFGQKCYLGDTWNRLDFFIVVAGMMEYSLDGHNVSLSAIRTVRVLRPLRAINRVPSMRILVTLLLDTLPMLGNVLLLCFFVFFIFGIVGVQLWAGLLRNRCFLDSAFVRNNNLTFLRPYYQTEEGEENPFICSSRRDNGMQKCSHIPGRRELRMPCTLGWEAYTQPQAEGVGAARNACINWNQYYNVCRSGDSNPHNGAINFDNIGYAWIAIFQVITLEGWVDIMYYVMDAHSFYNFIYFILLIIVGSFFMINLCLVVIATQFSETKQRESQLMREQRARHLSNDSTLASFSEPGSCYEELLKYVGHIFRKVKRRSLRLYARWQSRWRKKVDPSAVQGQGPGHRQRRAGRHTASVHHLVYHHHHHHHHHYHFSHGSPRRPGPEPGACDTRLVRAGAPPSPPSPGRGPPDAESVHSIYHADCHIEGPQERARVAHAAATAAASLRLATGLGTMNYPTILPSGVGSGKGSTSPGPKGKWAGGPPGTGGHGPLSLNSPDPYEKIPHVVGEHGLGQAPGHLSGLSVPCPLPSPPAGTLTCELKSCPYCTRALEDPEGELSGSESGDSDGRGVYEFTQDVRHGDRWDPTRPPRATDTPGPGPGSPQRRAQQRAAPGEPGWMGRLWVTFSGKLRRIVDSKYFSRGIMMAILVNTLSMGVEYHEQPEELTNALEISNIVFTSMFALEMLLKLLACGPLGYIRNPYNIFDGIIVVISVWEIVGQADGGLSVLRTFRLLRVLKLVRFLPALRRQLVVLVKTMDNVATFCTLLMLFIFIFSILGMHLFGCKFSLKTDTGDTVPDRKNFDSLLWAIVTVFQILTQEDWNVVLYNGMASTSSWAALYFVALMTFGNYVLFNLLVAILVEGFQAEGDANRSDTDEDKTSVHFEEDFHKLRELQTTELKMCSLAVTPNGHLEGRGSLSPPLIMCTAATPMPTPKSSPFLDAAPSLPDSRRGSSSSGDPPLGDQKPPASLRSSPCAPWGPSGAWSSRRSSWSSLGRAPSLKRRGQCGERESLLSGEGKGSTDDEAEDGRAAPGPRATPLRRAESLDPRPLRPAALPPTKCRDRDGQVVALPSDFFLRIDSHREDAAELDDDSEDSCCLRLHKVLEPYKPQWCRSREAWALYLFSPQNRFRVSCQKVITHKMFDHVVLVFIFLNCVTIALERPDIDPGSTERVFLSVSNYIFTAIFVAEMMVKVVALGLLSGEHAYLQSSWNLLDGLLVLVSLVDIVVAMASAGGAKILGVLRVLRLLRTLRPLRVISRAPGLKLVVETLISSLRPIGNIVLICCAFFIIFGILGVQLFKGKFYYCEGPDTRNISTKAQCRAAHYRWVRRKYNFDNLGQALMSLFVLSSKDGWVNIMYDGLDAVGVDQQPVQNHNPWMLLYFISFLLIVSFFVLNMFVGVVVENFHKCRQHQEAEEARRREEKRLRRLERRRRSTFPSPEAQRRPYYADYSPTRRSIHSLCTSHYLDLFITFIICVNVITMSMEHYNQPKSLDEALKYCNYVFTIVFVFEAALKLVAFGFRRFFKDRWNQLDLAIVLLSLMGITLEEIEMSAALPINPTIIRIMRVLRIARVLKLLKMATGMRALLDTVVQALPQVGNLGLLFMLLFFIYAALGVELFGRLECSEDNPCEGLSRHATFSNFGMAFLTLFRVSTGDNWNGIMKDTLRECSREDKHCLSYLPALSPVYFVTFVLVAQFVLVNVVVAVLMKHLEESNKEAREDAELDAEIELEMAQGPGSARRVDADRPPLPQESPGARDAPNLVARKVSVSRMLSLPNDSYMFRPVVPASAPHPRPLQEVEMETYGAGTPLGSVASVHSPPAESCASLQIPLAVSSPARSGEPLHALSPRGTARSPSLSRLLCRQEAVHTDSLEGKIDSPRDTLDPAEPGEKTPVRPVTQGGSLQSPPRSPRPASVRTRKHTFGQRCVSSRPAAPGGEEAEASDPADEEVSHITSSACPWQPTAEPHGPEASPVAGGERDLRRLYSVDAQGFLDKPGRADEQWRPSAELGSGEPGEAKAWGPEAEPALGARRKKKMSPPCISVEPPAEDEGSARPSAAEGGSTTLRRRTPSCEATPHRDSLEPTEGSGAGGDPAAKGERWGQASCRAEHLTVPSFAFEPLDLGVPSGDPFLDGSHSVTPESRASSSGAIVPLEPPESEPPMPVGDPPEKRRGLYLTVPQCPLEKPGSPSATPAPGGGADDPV
CYP2C19 activ: human CYP2C19 activators, primary screen, biochemical, luminescence; AID 1025, 2008; activation factor at 5 µM; Cytochrome P450 2C19 (Homo sapiens), P33261; 96,000 tested, under 10 active; recombinant CYP2C19, luciferin-H EGE luminescence; active compounds read high; 0 = fully inhibited enzyme, 1 = untreated enzyme;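 active means activation factor of at least 2 at 5 µM in the primary screen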;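 further: 0 = wells with 2.5 mM tranylcypromine and 1 = vehicle-only wells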
CYP2C19 inhib: blockers of cytochrome P450 2C19 activity – biochemical, luminescence, ADME assay, primary screen | AID 778, 2007 | P33261 | 21% of 96,000 active | CYP2C19 Supersomes, luciferin-H EGE luminescence, 30 min | inhibition, % at 5 µM;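 active means CYP2C19 inhibition above a set limit at 5 µM in the primary screen, cut at about 50% in these data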;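 further: plate controls were negative control wells for no effect and 2.5 mM tranylcypromine positive control for full effect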
The depositor's hits bear a star; . = no result given. Shown are actives, neighbours in structure and some others; about 27% of the full set was active somewhere.

SMILES	CYP2C9 inh	CYP2C9 activ	PTK2B oligo ant	Cav3 T inh	CYP2C19 activ	CYP2C19 inhib
COc1ccc(C(=O)O/N=C(/C)c2cccs2)cc1	91*	0.1	0.12	-1.3	0.5	48
CCC1CCCCN1c1nc(-c2cccc(OC)c2O)nc2ccccc12 (centres undefined)	83*	0.2	-0.95	-1	0.8	25
Cc1ccc(Sc2ncnc3onc(C)c23)cc1	23	0.8	-0.15	-0.08	0.3	67*
Cc1cc(C)cc(OCC(=O)Nc2ccc(N3CCN(C(=O)c4ccco4)CC3)cc2)c1	30	0.7	-1.5	-1.4	0.8	16
CCOC(=O)c1cc(-c2ccccc2)sc1NC(=O)CN1C(=O)NC(CC)(c2ccc(F)cc2)C1=O (centres undefined)	15	0.9	-0.96	-2.7	1.2	-19
O=C(NNc1c2ccccc2nc2ccccc12)c1ccc(O)cc1O	71*	0.3	-2.9	.	0.3	66*
CCCNC(=O)N1CCN(S(=O)(=O)c2ccc(C)c(C)c2)CC1	.	.	0.42	0.23	.	.
CN(CC(=O)Nc1ccc(Cl)cc1)S(=O)(=O)c1cccc2cccnc12	68*	0.3	.	-1.4	0.5	48
CCN(CC)S(=O)(=O)c1cccc(C(=O)NC(C(=O)Nc2nnc(C)s2)C(C)C)c1 (centres undefined)	78*	0.2	-0.02	0.73	0.6	43
CCOC(=O)c1nc(N)c(C(=O)OCC)[nH]1	-8	1.1	-0.11	0.92	1.1	-10
COC(=O)CNc1nc(-c2cccnc2)nc2ccccc12	56*	0.4	-1.8	0.84	0.8	24
COc1cc(C(=O)NCCC(=O)NC2CCCCCCC2)cc(OC)c1OC	37	0.6	-1.1	0.4	0.2	83*
CCC(C)NS(=O)(=O)c1cccs1 (centres undefined)	12	0.9	0.08	1.1	0.5	50
CCOc1ccc(/C=C2/C(=O)N(c3ccc(OC)cc3)C(=S)N2CC(=O)OC)cc1OCC	.	.	-2.8	-0.64	.	.
COc1ccc(CCNC(=O)C2CCN(S(=O)(=O)N3CCC4(CC3)OCCO4)CC2)cc1OC	.	.	1.1	.	.	.
O=C(COC(=O)c1cccs1)NCc1ccccc1	23	0.8	0.67	-0.72	0.1	92*
O=C(OCc1nnc(-c2ccccc2)o1)c1cc(S(=O)(=O)N2CCOCC2)c(Cl)cc1Cl	34	0.7	2.5	2.5	0.8	17
COC(=O)C1=C(CSc2nccn2C)NC(=O)NC1c1cc(C)ccc1C (centres undefined)	28	0.7	0.81	1.2	0.5	49
O=C(CN(C(=O)c1ccc(Cl)cc1Cl)N1C(=O)C2C3C=CC(C3)C2C1=O)c1ccc(F)cc1 (centres undefined)	.	.	-0.34	0.0085	.	.
O=C(CCCc1ccccc1)NCc1cn2ccsc2n1	6	0.9	.	0.55	0.7	31
CCOC(=O)c1cccc(NC(=O)CSc2nnc(-c3ccoc3C)n2CC)c1	70*	0.3	-0.22	0.45	0.6	43
CC(=O)N1CC=CC1(C)C(=O)O (centres undefined)	.	.	.	1.1	.	.
CC(C)=CCC/C(C)=C/C=N/NC(=O)c1ccc([N+](=O)[O-])cc1	.	.	-0.47	.	.	.
COc1ccc(-c2nc(CSCC(=O)N3CCN(c4cccc(C)c4)C(C)C3)c(C)o2)cc1OC (centres undefined)	37	0.6	.	.	0.3	73*
Cc1cc(C)c2c(N=CN(C)C)c(C(=O)N3CCN(c4ncccn4)CC3)sc2n1	69*	0.3	-0.44	0.17	0.6	37
Cc1ccc(NC(=O)CS(=O)CC(=O)N(c2ccc(C)cc2)C(C)C(=O)NC2CCCCC2)cc1 (centres undefined)	.	.	-1.1	-7.3*	.	.
Clc1cccc(Cl)c1Cn1cnc2c(N3CCCCCC3)ncnc21	38	0.6	-3.4*	-0.24	0.9	7
Cc1cccc(C(=O)Nc2nc(C)c(C(=O)Nc3ccc4c(c3)CCC4)s2)c1	58*	0.4	-2.2	-2.9	0.8	24
Cc1ccc(N2C(=O)CC(n3nc(C)cc3C)C2=O)cc1 (centres undefined)	-25	1.2	0.46	0.11	1	4
O=C(c1ccc(Cl)c(S(=O)(=O)N2CCCCCC2)c1)N1CCN(CCO)CC1	40	0.6	1.4	0.41	0.8	16
